About 83,000 compounds went through this panel and 20% of them were active in at least one assay; those are over-represented in the sample as a whole.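 Step 1: grow cells in 96-well plates. Step 2: add test compound at a single concentration. Step 3: incubate 48 h. Step 4: record percent growth.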 A number with no mark means an inactive call. Activity calls are given as the source filed them. The calls were made as follows: active = growth percent below 10; inactive = the rest.
tested on: K-562 leukemia; assay: NCI-60 one-dose screen, 48 h (100 = growth as untreated, 0 = no growth, -100 = all killed); settings: 10 µM unless noted

| Structure (SMILES) | growth |
| --- | --- |
| CO[C@H]1CC(c2ccc[nH]2)=N[C@]12O[C@@H](C)C[C@@H]1CCCCCCCc3ccc([nH]3)[C@H]12 | 21.3% |
| COc1ccc2c(O)cc3c(c2c1)[C@H](CCl)CN3C(=O)c1cc2cc(NC(=O)CCN3CCOCC3)ccc2[se]1 | 70.1% |
| O=c1c(/C=C/c2c(O)ccc3ccccc23)nnc2sc(-c3cccc([N+](=O)[O-])c3)nn12 | 50.9% |
| CC1(C)CCC[C@]23C(=O)O[C@](O)(C(=O)C4=C[C@@](C)(/C=C/CCCc5ccc6ccc7cccc8ccc5c6c78)CC[C@@]42O)[C@@H]13 | 5.77% (active) |
| CCOC(=O)CC1C(CNC(=O)NC)OC(n2cnc3c(NC(=O)Nc4ccccc4)ncnc32)C1O[Si](C)(C)C(C)(C)C (centres undefined) | 58.7% |
| COc1ccc(-c2ccc(-c3ccc(C(=N)N)nc3)s2)cc1 | -27% (active) |
| COc1ccc(Cn2cc3c(c2)-c2oncc2CC3)cc1 | 20.6% |
| O=[N+]([O-])c1ccc(Oc2cccc3c(Oc4ccc([N+](=O)[O-])cc4[N+](=O)[O-])cccc23)c([N+](=O)[O-])c1 | 95.1% |
| CCCCCN(CCCCC)CC(O)c1c(Cl)ccc2ccccc12 (centres undefined) | 61.7% |
| Cn1cc(-c2csc(-c3cn(C)c4ccc(F)cc34)n2)c2cnccc21 | -60.3% (active) |
| CNC1=C([N+](=O)[O-])C(c2ccc(OC)cc2)C(C#N)=C(c2ccc[nH]2)O1 (centres undefined) | 95.7% |
| Cc1cc(C(=O)Nc2cc(Nc3ncccc3-c3ncnc4nc[nH]c34)ccc2F)cc(C(C)(C)C#N)c1 | 6.28% (active) |
| COC(=O)CNC(=O)c1ccc(NC(=O)c2[nH]c(C)c(Cl)c2Cl)c(O[C@H]2CCNC2)c1 | 90.7% |
| FC(F)(F)c1cccc(-c2nnn(Cc3cc(-c4cccc(Cl)c4)no3)n2)c1 | 113% |
| O=C(Nc1ncc(Cc2ccccc2)s1)c1ccc2c(c1)OCCO2 | 8.32% (active) |
| CCOC(=O)c1ccc2c(c1)[n+](=O)c(C(C)=O)c(C(F)(F)F)n2[O-] | -76.7% (active) |
| O=C(Nc1ccccc1C(F)(F)F)C1=NCCCCN1 | 94.4% |
| CCCCCC(C)(O)C(C(=O)O)c1ccccc1 (centres undefined) | 121% |
| Nc1ncnc2c1N=C(c1ccc([N+](=O)[O-])cc1)CC(c1ccc3c(c1)OCO3)N2 (centres undefined) | 93.4% |
| COc1cc2c(cc1OC)CC[N+](CCC[N+](C)(C)C)=C2 | 111% |

| Structure (SMILES) | growth |
| --- | --- |
| O=C1Nc2ccccc2/C1=C/c1cccn1CCCCCCn1c2ccccc2c(=O)c2ccccc21 | 66.6% |
| CCCS(=O)(=O)Nc1cccc(Nc2ncnc3cc(NC(=O)CCl)ccc23)c1Cl | 0% (active) |
| Cc1ccc(C23CCC(=O)N2CCc2cncn23)cc1 (centres undefined) | 112% |
| Cc1ccc(-c2nn(CC(=O)N3CCOCC3)c(N)c2C#N)cc1 | 99.8% |
| COC(=O)[C@H](C)NC(=O)[C@@H]1CCCN1C(=O)CNC(=O)[C@H](C)N | 101% |
| O=C1c2c(c3c4cccnc4[nH]c3c3ccc4ccccc4c23)C(=O)N1O | 29.7% |
| C#CCOc1cccc(Nc2ncnc3c(NC(=O)CCl)cccc23)c1 | -21.7% (active) |
| COc1ccc(CNc2c3ccccc3nc3ccccc23)cc1OC | 8.81% (active) |
| COc1ccc(-c2csc(NC(=O)CSc3nc(C)cc(=O)[nH]3)n2)cc1 | 104% |
| O=C(CNc1ncco1)Nc1ccc(S(=O)(=O)c2ccc(NC(=O)CNc3ncco3)cc2)cc1 | -6% (active) |
| Cc1c2cnccc2c(C)c2c1c1cc(C(=O)O)ccc1n2C | 9.3% (active) |
| COc1ccc(-c2cn(Cc3ccc4c(Br)cc(Br)c(O)c4n3)nn2)cc1 | 39.1% |
| COC(=O)c1c(C(=O)OC)c2ccc3c4ncccc4ccc3n2c1C(=O)c1ccc(C)cc1 | 85.8% |
| O=[N+]([O-])c1ccc(N/N=C\c2cc(Cl)ccc2O)nc1 | 17.8% |
| COc1ccc(C(=O)/C=C/c2ccc(C)cc2)cc1S(N)(=O)=O | 3.04% (active) |
| CN1CCN(CC(=O)N(C)c2ccc(N=C(c3ccccc3)c3c(O)[nH]c4ccc([N+](=O)[O-])cc34)cc2)CC1 | 5.2% (active) |
| C=CC(=O)NCc1cccc(Nc2ncc(Br)c(NCCCNC(=O)C3CCC3)n2)c1 | 9.33% (active) |
| Nc1nc(N)c2c(n1)NC(c1cccc(Nc3ccnc4cc(C(F)(F)F)ccc34)c1)CC(c1ccc(Cl)cc1)=N2 (centres undefined) | 10.5% |
| C=C(C[n+]1ccccc1)[C@@H]1CC[C@]2(C(=O)OC)CC[C@]3(C)[C@H](CC[C@@H]4[C@@]5(C)CCC(=O)C(C)(C)[C@@H]5CC[C@]43C)[C@@H]12 | 57.8% |

Reference: PubChem BioAssay (NCI)
